Source: PubChem BioAssay
HIF-2a inh = blocks HIF-2a reporter activity | AID 624352 | inhibition, % at 18.8 µM | 786-0 RCC cells HIF-2a reporter, luciferase luminescence, overnight | 360,000 compounds, 0.72% hits;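 active means inhibition of the luminescence signal of 40% or more relative to plate controls, in a single-dose primary screen at 18.75 µM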
Mdm2-MdmX inh = inhibitors of human Mdm2/MdmX interaction. SaOS-2 split-luciferase Mdm2/MdmX complementation, luminescence. O15151+Q00987. inhibition, % at 8 µM. 330,000 compounds, 3% hits. AID 485346;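 active means inhibition of at least 50% at 8 µM in the primary screen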
KKLEB tox = counter-screen for CF NF-kB inhibitors: cytotoxicity; KKLEB CF airway cells viability, ATPlite luminescence, overnight; hits give low values; cells stimulated with P. aeruginosa culture filtrate; activity change (cytotoxicity), % at 5 µM; 360,000 compounds, 0.36% hits; AID 602141;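 active means corrected activity change at or below -50% at 5 µM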
CF NFkB block = blocks PAF-induced NF-kB reporter in cystic fibrosis cells | KKLEB NF-kB-GFP reporter, GFP fluorescence overnight | inhibition, % at 5 µM | 360,000 compounds, 0.86% hits | AID 588850;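 active means at least 50% inhibition at 5 µM, scaled per plate between neutral and stimulator controls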;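 further: PAF is a Pseudomonas aeruginosa culture filtrate used as stimulus; plate controls were PAF-stimulated DMSO wells for no effect and unstimulated DMSO wells for full effect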
Peg3 promoter = inhibitors of Peg3 promoter. inhibition, % at 20 µM. 360,000 compounds, 1.7% hits. AID 588405. HeLa PEG-Prom luciferase reporter, luminescence, overnight;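 active means inhibition of at least 50% at 20 µM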
ABHD5-PLIN5 inh = inhibitors of human ABHD5-perilipin-5 interaction. 360,000 compounds, 0.78% hits. inhibition, % at 4 µM. Split G. princeps luciferase complementation, luminescence, 4 h. Q00G26+Q8WTS1;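 active means inhibition above the mean inhibition across every tested compound plus 3 SD, cut at about 22% in these data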;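 further: 0% = DMSO only wells and the 100% control is not disclosed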
Starred values were filed as active, the others as inactive; / = not tested or not shown. Most compounds without a hit are left out; they make up all but 4.6% or so of the library.

SMILES | HIF-2a inh | Mdm2-MdmX inh | KKLEB tox | CF NFkB block | Peg3 promoter | ABHD5-PLIN5 inh
Cc1ccc2nc(-c3ccc(N)cc3)sc2c1 | -76 | -9 | -56* | -53 | -55 | 8
CC(C)(C)C(=O)Nc1nc2cc3c(cc2s1)OCO3 | -322 | -190 | -1 | -18 | -298 | 0
CNc1cccnc1C=NNC(N)=S | 4 | / | -4 | -17 | 34 | 19
CC(C)c1ccc(/C=C/c2[nH]c(=O)[nH]c(=O)c2[N+](=O)[O-])cc1 | -14 | -12 | 6 | 5 | -21 | 22*
CCN(CC(=O)Nc1c(F)cccc1F)C(=O)CSc1nc(C)cc(C)n1 | 32 | 16 | 13 | -1 | 26 | -4
O=c1[nH]c(=S)[nH]c2c1C(c1ccc(F)cc1)OC(CCc1ccccc1)C2 (stereo not drawn) | 2 | / | / | / | / | -11
COc1ccc(N2CCOCC2)c(NC(=O)COc2cccc(C)c2C)c1 | 8 | 4 | 1 | 16 | 37 | -1
N#CC1=C(N)Oc2cc(N)ccc2C1c1ccsc1 (stereo not drawn) | 33 | 11 | 0 | -2 | -1 | -3
COc1ccc(C(c2c(O)ccc3ccccc23)N2CCOCC2)c(OC)c1 (stereo not drawn) | -294 | -28 | -13 | 21 | -227 | 96*
Cc1nnc(SCC(=O)Nc2cc(S(C)(=O)=O)ccc2Cl)n1Cc1ccccc1 | 15 | 24 | 2 | -19 | 6 | 11
CN(Cc1ccccc1)c1nc(N)c([N+](=O)[O-])c(NCc2ccccc2)n1 | 5 | 39 | 1 | -18 | 38 | -9
CN1C(=O)C(Cl)(Cl)C(=O)c2ccccc21 | 8 | / | -12 | 53* | 8 | 88*
COc1ccc2cc(-c3ccccc3)ncc2c1 | -187 | -127 | -23 | -42 | -308 | 3
CCn1c(SCC(=O)Nc2ccc3c(c2)c2ccccc2n3CC)nnc1-c1ccco1 | 9 | 12 | 18 | -8 | 4 | 46*
Cc1ccc(-c2nn3c(C)nnc3s2)cc1NC(=O)c1ccc(-c2cccc(Cl)c2)o1 | -15 | -3 | 4 | 2 | 3 | 19
CNc1ccc(/C=C2\COc3ccccc3C2=O)cc1[N+](=O)[O-] | -163 | 9 | -25 | 35 | -154 | 3
S=C(NCc1ccccc1)NC1CCSc2ccccc21 (stereo not drawn) | 9 | -5 | -2 | 27 | 13 | -1
CCOC(=O)c1c(N)n(CCOC(=O)c2cccs2)c2nc3ccccc3nc12 | -6 | 7 | -38 | 50* | -16 | -20
COc1ccc2nc(SCC(=O)Nc3ccc4sc(C)nc4c3)c(C#N)cc2c1 | -59 | 31 | -62* | 17 | -38 | -1
CC(=O)C1(O)CCC2C3CC(C)C4=CC(=O)C=CC4(C)C3(F)C(O)CC21C (stereo not drawn) | 21 | / | 36 | 71* | -7 | -4
COc1ccc(Cl)cc1C(=O)Nc1nc2ccccc2[nH]1 | 33 | 46 | -52* | -31 | -12 | 11
COc1ccccc1-c1cc2nc(-c3ccccc3)cc(N3CCN(C(=O)c4ccoc4)CC3)n2n1 | -12 | / | 12 | 4 | 81* | 0
CCOC(=O)C(C)Sc1nc2c(cnn2-c2ccc(F)cc2)c(=O)[nH]1 (stereo not drawn) | 7 | 8 | -2 | -18 | 28 | -5
Cc1cc(C(=O)COC(=O)c2ccc[nH]c2=O)c(C)n1-c1ccccc1F | 45* | -17 | 0 | 7 | -57 | -6
Cc1cc(C)c2c(=O)n(CC(=O)NCCCN3CCOCC3)sc2n1 | -10 | -8 | 10 | 3 | -5 | 50*
SMILES | HIF-2a inh | Mdm2-MdmX inh | KKLEB tox | CF NFkB block | Peg3 promoter | ABHD5-PLIN5 inh
COc1ccc(N(C)S(=O)(=O)c2cccc(C(=O)NC3CCCCC3C)c2)cc1 (stereo not drawn) | 17 | -1 | -13 | 7 | 102* | -1
Cc1ccc(-n2c(Cl)c(Cl)nc(Cl)c2=O)cc1 | 94* | / | -94* | 88* | 103* | 85*
O=C1C2C3C=CC(CO)(O3)C2C(=O)N1c1ccccc1-c1ccccc1 (stereo not drawn) | 11 | 1 | -31 | 76* | 105* | 45*
CCOc1ccccc1CN1CCN(Cc2c[nH]c3ccccc23)CC1CCO (stereo not drawn) | 10 | 2 | 8 | -7 | -19 | 0
O=C(CCCC(=O)c1ccc(O)cc1)c1ccc(O)cc1 | -265 | -153 | 2 | 22 | -282 | 1
COc1nnc(-c2ccc(N3CCOCC3)c(NC(=O)C3CCCCC3)c2)c2ccccc12 | 17 | 16 | 2 | -14 | 21 | 0
O=C(COC(=O)CCc1nc2ccccc2s1)NCc1ccco1 | 16 | -6 | -6 | -7 | 18 | 4
CCC(C)(C)NC(=O)CN(Cc1ccc(OC)cc1)C(=O)CCC(=O)Nc1nccs1 | 7 | 0 | 3 | -8 | -5 | 2
CSc1nc(N)c(C#N)c(-c2ccc(Cl)cc2)c1C#N | 38 | 17 | -5 | -3 | 58* | 5
CC(C)CN(C(=O)COC(=O)c1cnc(Cl)c(Cl)c1)c1c(N)n(Cc2ccccc2)c(=O)[nH]c1=O | 12 | 2 | -10 | 28 | 85* | -8
CN(C)CCCN(C(=O)/C=C/c1cccs1)c1nc2c(F)cccc2s1 | 14 | / | -11 | 19 | 106* | 17
N#C/C(=C/c1cn(-c2ccccc2)nc1-c1cccc(S(=O)(=O)N2CCOCC2)c1)C(=O)NCc1ccco1 | 9 | -18 | -57* | 51* | 9 | 1
C=CCNC(=O)c1ccc(NC(=O)C2=CSCCO2)cc1 | -117 | -50 | 1 | 7 | -74 | -1
Cc1cccc(/C(N)=N/OC(=O)c2ccco2)c1 | 3 | -36 | 3 | 2 | -368 | 1
CCCn1c(SCC(=O)N2c3ccccc3CC2C)n[nH]c1=O (stereo not drawn) | -11 | -1 | -18 | -2 | 4 | 7
